PfM18AAP inh: blocks P. falciparum M18 aspartyl aminopeptidase | recombinant PfM18AAP, H-Glu-NHMec fluorogenic cleavage | inhibition, % at 7.35 µM | 290,000 tested, 1.2% active;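 active means inhibition above the campaign mean inhibition over all tested compounds plus 3 SD, cut at about 28% in these data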;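 further: 0% = plate median of test compound wells and 100% = 2 mM ZnCl2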
ABHD5-PLIN5 inh: blocks binding of human ABHD5 to perilipin-5; Split G. princeps luciferase complementation, luminescence, 4 h; inhibition, % at 4 µM; AID 602281; 360,000 tested, 0.78% active; Q00G26+Q8WTS1;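 active means inhibition above the mean inhibition across every tested compound plus 3 SD, cut at about 22% in these data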;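 further: 0% = DMSO only wells and the 100% control is not disclosed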
Rce1 inh: inhibitors of yeast Ras-converting enzyme; Q03530; yeast membranes, quenched prenylated peptide cleavage fluorescence; calls only; 290,000 tested, 0.27% active; AID 2563;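 active means fall in fluorescence gain of 50% or more versus controls, with final raw signal at or below 3038400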;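 further: plate controls were neutral control wells for no effect and wells lacking membranes for full effect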
Granule exo inh: blocks lytic granule exocytosis | TALL-104 LAMP-1 surface exposure, flow cytometry; cells stimulated with thapsigargin and PMA | 360,000 tested, 0.66% active | inhibition, % at 10 µM;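 active means inhibition above about 55%, limit read from the data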
Platelet DG rel: modulates dense granule release in human platelets; inhibition, %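 (compounds screened at 7.5 µM in platelet-rich plasma)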; AID 1663; 300,000 tested, 0.22% active; human platelet-rich plasma, SFLLRN dense granule ATP release, luminescence;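 active means mean replicate score, as percent of positive control, at or above 50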
ABHD5 PLIN5 conf: ABHD5-PLIN5 interaction inhibition, confirmed; shares compounds with ABHD5-PLIN5 inh; biochemical ABHD5-PLIN5 interaction, luminescence; inhibition, % at 4 µM; 2,200 tested, 67% active; AID 651612; in the data active means inhibition above about 23%;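 further: 0% = DMSO vehicle wells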
HNF4 split-luc: counter-screen for ABHD5-PLIN5 inhibitors: HNF4 split-luciferase | shares compounds with ABHD5-PLIN5 inh | HNF4 dimerization, luminescence, biochemical | 2,200 tested, 77% active | inhibition, % at 4 µM | AID 651674;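 active means mean inhibition across replicate wells exceeding the computed hit threshold, cut at about 13% in these data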;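 further: light from luciferase halves that rejoin when HNF4 fusion proteins dimerize; 0% = DMSO only wells and the 100% control is not given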
Target sequence (P41235 whole entry, looked up, the tested form may be a part): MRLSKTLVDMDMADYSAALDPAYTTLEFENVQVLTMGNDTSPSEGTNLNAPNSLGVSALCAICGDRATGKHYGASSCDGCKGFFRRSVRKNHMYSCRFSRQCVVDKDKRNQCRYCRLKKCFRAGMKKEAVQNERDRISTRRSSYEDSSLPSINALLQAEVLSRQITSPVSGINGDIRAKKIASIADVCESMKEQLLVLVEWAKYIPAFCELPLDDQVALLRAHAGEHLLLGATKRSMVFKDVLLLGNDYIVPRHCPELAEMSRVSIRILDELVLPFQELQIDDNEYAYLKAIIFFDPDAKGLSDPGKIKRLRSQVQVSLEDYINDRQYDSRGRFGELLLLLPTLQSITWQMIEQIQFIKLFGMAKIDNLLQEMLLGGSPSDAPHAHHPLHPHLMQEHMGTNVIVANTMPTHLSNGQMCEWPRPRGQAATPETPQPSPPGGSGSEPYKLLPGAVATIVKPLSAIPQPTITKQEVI
* hit, by the source's call; i = inactive; x = no result shown; ! = not confirmed by another sample. Only some compounds are listed: those with a hit (about 2.6% of all), similar ones and a draw of the others.

SMILES	PfM18AAP inh	ABHD5-PLIN5 inh	Rce1 inh	Granule exo inh	Platelet DG rel	ABHD5 PLIN5 conf	HNF4 split-luc
O=C(NNc1ccc(C2CCCCC2)cc1)C(O)(c1ccccc1)c1cccs1 (stereo not given)	2	1	i	8	-3	x	x
Cn1c(=O)c2[nH]c(N=NNc3ccccc3F)nc2n(C)c1=O	2	24*	i	0	-2	9	14*
CCc1nnc(NC(=O)CN2C(=O)c3ccccc3S2(=O)=O)s1	5	4	i	6	2	x	x
O=C1C=CC2C3C(=O)N(c4ccccc4)C(=O)C3C1N2Cc1ccccc1 (stereo not given)	x	90*	x	37	x	100*	103*
CCOc1cc(N)c(Cl)cc1C(=O)NCC1CN(Cc2ccc(F)cc2)CCO1 (stereo not given)	x	71*	i	-8	-1	78*	33*
O=C(NCc1ccco1)c1ccc2c(c1)C(=O)c1ccccc1-2	5	33*	i	2	11	46*	49*
S=C(Nc1cccc2ccccc12)Nc1cccc2ccccc12	x	-18	x	-3	x	x	x
Cc1nnc(Sc2cc(NCCO)c([N+](=O)[O-])c3nonc23)s1	-43	50*	i	0	2	52*	114*
Cc1ccc(C(=O)/C=C/c2ccc(Br)cc2)o1	11	53*	i	0	5	85*	61*
Cc1ccccc1S(=O)Cc1ccc(C(=O)N2CCN(C(=O)c3ccco3)CC2)o1 (stereo not given)	1	75*	i	-12	7	-2	-3
Cc1cccc(CS(=O)(=O)c2ncc(Cl)c(C(=O)NCc3ccccc3)n2)c1	-42	34*	i	35	8	92*	106*
C(=C\c1ccccc1)/CSc1nnc(-c2ccccn2)n1Cc1ccco1	-71	34*	i	41	7	21	44*
COc1ccccc1/C=C/C(=O)c1cc(Br)ccc1OC(=O)c1ccco1	3	66*	i	-2	0	94*	74*
CC(=O)Oc1c(Br)cc(N(C(C)=O)S(=O)(=O)c2ccccc2)c2ccccc12	-14	45*	i	52	-11	48*	14*
O=C(CCC(=O)Nc1cccc(C(F)(F)F)c1)NCC1CCCO1 (stereo not given)	-13	3	i	0	10	x	x
C/C(=C\c1ccccc1F)C(=O)c1c(C)cc(C)[nH]c1=O	2	-4	i	4	17	x	x
COCCNc1ncnc2c1[nH]c1ccccc12	-3	5	x	0	-6	x	x
Cc1ccc(-c2nc3ccccc3c(=O)n2NC(=O)COc2ccccc2)cc1	-1	-4	i	-1	-15	x	x
COc1ccccc1N1CCN(Cc2cc(Br)c(O)c3ncccc23)CC1	-6	25*	i	1	1	14	14*
COc1ccc(C(=O)OCC(=O)c2ccc(C3CCCCC3)cc2)cc1	-11	-4	i	-1	-6	x	x
COc1cccc(C(=O)Oc2cc3c4c(c2)C(C)=CC(C)(C)N4C(=O)C3=O)c1	-9	33*	i	19	0	43*	46*
O=C(c1cccnc1)N1N=C(c2cccs2)CC1c1ccc(F)cc1 (stereo not given)	3	-6	i	-2	-2	x	x
COc1ccc(C2CC(=O)C(CS(=O)(=O)c3ccccc3)C(=O)C2)cc1 (stereo not given)	9	42*	i	1	-1	53*	102*
COCCN(C(=O)Cc1cccs1)C(C(=O)NCc1ccc(OC)cc1)c1ccc(C)cc1 (stereo not given)	5	-1	i	1	-7	x	x
O=C1CC(c2ccc(Cl)cc2)Oc2ccc(Cl)cc21 (stereo not given)	x	23*	x	-1	x	62*	33*
SMILES	PfM18AAP inh	ABHD5-PLIN5 inh	Rce1 inh	Granule exo inh	Platelet DG rel	ABHD5 PLIN5 conf	HNF4 split-luc
CCn1cc(CN2CCCC(C(=O)Nc3cccc(-c4cc5ccccc5[nH]4)c3)C2)c(C)n1 (stereo not given)	4	31*	i	20	3	11	4
O=c1[nH]c(/C=C\c2ccccc2F)nc(O)c1[N+](=O)[O-]	-3	33*	i	-7	-10	55*	43*
COC(=O)C1C=CC(OC2OC(COC(C)=O)C(OC(C)=O)C(OC(C)=O)C2OC(C)=O)n2c(=O)n(-c3ccccc3)c(=O)n21 (stereo not given)	x	26*	x	32	x	18	72*
O=C(Cc1c(Cl)cccc1Cl)Nc1cccc(S(=O)(=O)N2CCOCC2)c1	-13	-5	i	3	10	x	x
NC1=NC(=O)/C(=C\c2cc([N+](=O)[O-])ccc2Cl)S1	4	25*	x	1	-6	24*	19*
N#Cc1c([N+](=O)[O-])cc([N+](=O)[O-])cc1S(=O)(=O)Cc1ccccc1	x	36*	x	-1	x	64*	95*
O=C1/C(=C/c2ccc(Cl)cc2)SC(=S)N1CCC(=O)N1CCCCC1CCO (stereo not given)	2	0	i	0	2	x	x
C=CCC1(C)C(=O)N(c2ccccc2)c2ccccc21 (stereo not given)	-1	32*	i	-8	-4	5	4
CCOC(=O)c1c(C)[nH]c(C(=O)OCc2ccc(C)cc2)c1C	-1	-7	i	-1	-5	x	x
C/C(=N\Nc1ccccc1)c1cccc(N)c1	14	7	i	-4	-3	x	x
O=C(O)c1cc(N2C(=O)C=CC2=O)cc(N2C(=O)C=CC2=O)c1	x	24*	x	-2	x	80*	109*
Cn1c(=O)c(C(=O)Nc2cccnc2)c(O)c2ccccc21	-4	x	x	x	x	x	x
Cc1cc(OC(=O)N2CCOCC2)cc(C)c1Cl	4	-1	i	-1	1	x	x
CN(C)C(=O)c1ccc(-c2n[nH]c(=O)c3ccccc23)cc1	-3	-8	i	-5	-1	x	x
CCN1CCN(c2ncc(C(=O)Nc3cc(Cl)ccc3OC)c3ccccc23)CC1	2	18	i	22	x	x	x
Cn1c(N)c(C(=O)NCc2ccccc2)sc1=S	21	-20	i	1	-1	x	x
CC1=NOC(=O)/C1=C\c1ccc(-c2ccc(Cl)c(C(=O)O)c2)o1	16	9	i	2	-2	x	x
CC(=O)c1ccc(N2CCN(Cc3nc4ccccc4[nH]3)CC2)cc1	6	2	i	3	-4	x	x
CC(=O)Nc1ccccc1-c1nn[nH]n1	0	-2	i	7	10	x	x
CCN(CC)c1ccc(NC(=O)CN2CCN(CC(=O)Nc3ccccc3F)CC2)cc1	4	1	i	18	-8	x	x
